High-throughput results as filed in PubChem BioAssay.
mHTT CaM bind – disrupts binding of mutant huntingtin to calmodulin. AlphaScreen His-mHTT/GST-CaM binding, luminescence. P42858. 190,000 tested, 3.6% active. inhibition, % at 15 µM
Target sequence (P42858 whole entry, looked up, change not shown): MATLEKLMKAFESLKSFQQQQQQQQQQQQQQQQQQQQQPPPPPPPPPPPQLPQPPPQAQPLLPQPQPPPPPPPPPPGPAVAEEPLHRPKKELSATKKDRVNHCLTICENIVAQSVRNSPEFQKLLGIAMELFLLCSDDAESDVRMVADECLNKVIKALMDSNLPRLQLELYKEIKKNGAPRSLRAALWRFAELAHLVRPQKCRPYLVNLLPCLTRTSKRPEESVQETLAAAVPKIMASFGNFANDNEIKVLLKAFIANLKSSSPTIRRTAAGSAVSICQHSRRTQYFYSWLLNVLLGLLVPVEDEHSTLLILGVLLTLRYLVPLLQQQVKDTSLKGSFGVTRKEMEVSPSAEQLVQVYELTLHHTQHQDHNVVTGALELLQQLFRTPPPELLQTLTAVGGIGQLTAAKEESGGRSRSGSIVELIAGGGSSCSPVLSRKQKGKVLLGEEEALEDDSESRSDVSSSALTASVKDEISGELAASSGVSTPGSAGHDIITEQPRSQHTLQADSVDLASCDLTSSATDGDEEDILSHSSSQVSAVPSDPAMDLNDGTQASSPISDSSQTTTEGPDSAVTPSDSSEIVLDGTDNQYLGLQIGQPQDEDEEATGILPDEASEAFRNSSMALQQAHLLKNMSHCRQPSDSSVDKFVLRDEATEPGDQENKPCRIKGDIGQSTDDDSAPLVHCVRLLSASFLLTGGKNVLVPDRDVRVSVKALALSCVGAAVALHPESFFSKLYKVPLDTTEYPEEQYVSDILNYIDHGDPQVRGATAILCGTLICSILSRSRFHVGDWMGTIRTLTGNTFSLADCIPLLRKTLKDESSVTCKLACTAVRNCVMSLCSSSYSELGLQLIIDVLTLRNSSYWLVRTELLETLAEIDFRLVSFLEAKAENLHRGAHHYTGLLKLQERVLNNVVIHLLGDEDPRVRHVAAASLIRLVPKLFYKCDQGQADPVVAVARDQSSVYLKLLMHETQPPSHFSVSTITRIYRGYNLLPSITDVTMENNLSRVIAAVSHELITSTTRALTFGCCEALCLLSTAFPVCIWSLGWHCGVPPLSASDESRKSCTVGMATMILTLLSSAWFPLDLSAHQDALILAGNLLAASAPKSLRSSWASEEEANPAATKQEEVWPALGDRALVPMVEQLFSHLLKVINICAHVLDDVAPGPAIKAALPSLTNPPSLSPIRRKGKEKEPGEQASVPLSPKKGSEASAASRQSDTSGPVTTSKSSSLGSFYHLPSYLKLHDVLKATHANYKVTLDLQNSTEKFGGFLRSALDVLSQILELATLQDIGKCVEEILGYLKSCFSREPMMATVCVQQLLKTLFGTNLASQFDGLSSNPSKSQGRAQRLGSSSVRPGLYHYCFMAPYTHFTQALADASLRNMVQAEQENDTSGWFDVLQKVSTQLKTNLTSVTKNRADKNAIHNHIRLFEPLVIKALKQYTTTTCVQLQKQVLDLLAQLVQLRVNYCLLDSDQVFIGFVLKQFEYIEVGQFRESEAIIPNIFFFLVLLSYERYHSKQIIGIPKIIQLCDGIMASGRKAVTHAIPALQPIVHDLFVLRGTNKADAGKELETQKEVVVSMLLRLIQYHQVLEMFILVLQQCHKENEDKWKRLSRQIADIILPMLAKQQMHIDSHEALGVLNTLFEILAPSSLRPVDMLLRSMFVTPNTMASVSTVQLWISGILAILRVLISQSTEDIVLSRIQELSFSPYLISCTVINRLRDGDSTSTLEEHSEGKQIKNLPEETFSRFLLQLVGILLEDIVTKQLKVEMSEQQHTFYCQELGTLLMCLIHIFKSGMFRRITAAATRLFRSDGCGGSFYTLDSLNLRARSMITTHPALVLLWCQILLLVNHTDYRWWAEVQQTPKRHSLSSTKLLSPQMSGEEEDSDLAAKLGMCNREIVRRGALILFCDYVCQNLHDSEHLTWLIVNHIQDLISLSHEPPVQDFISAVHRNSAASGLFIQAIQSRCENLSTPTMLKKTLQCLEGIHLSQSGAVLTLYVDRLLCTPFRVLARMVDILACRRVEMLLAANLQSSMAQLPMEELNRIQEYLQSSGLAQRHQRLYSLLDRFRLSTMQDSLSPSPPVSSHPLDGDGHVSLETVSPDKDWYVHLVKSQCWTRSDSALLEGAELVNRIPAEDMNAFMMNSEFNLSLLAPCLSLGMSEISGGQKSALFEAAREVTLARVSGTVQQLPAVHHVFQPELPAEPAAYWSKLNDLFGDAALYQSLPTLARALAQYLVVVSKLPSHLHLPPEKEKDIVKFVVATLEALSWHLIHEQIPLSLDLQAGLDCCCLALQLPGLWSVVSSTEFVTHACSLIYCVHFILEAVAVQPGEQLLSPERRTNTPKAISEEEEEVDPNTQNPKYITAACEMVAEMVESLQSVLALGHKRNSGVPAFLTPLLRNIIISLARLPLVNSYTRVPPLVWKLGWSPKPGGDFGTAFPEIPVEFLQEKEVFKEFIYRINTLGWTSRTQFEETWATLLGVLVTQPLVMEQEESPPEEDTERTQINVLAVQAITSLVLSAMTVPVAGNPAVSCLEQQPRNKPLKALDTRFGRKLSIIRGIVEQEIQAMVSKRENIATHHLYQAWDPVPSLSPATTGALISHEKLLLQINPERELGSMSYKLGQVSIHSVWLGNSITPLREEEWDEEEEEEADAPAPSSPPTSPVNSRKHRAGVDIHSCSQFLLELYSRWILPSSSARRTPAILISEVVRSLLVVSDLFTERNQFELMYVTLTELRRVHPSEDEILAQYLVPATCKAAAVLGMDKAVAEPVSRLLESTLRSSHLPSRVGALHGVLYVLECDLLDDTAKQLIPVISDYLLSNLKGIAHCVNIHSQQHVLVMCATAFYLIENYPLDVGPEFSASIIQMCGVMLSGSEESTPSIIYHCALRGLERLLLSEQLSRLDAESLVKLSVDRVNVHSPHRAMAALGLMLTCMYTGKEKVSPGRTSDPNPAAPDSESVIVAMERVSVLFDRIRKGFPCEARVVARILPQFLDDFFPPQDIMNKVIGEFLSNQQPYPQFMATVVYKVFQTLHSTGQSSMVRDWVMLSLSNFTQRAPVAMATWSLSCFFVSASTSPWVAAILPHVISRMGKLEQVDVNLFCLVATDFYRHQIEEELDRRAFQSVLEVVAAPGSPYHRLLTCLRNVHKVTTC
Pf apPOL inh – Pf-apPOL DNA polymerase inhibition | Recombinant Pf-apPOL, molecular beacon fluorescence, 1.5 h | inhibition, % at 10 µM | 210,000 tested, 0.25% active
Hits are given with their value; - = inactive; . = no result given. Shown are actives, neighbours in structure and some others; about 3.6% of the full set was active somewhere. Cut-off read from the data, not from the text of the source: active = inhibition above about 50%; inactive = the rest.

SMILES	mHTT CaM bind	Pf apPOL inh
CCC(CO)NCC(O)CN1c2ccccc2Sc2ccccc21 (stereo not drawn)	-	-
O=C1CCCCCCCCCCCC(O)CCO1 (stereo not drawn)	-	.
CC1=NN(c2ccccc2)C(=O)/C1=C/c1ccc(Cl)cc1	53.0	-
O=C(Cc1csc(NC(=O)c2cnccn2)n1)Nc1ccc(-n2cccn2)cc1	97	-
O=C1C=C/C(=C/c2ccc(Br)o2)O1	-	.
O=C(CN1C(=O)/C(=C/c2ccc(Cl)cc2)Sc2ccccc21)NCCCN1CCOCC1	-	-
COc1ccc(OC)c(CNC(=O)c2ccc(N3CCNC(c4ccccc4)C3)nc2)c1 (stereo not drawn)	-	-
Cn1nc(-c2nnc(-c3ccccc3Cl)o2)c2c1CCN(C(=O)COc1ccccc1)C2	-	-
COc1cccc2ccc(/C=C/c3cccc([N+](=O)[O-])c3)nc12	-	-
O=C(N=Nc1c(O)[nH]c2ccc(Br)cc12)c1ccco1	.	79.5
COc1cc(/C=C2\Sc3ccccc3C2=O)cc2sc(=O)oc12	-	-
Cc1ccc(-c2nnc(-c3cccc([N+](=O)[O-])c3)o2)cc1	-	-
CCOc1cc(C=C2C(=O)c3ccccc3C2=O)ccc1OC(C)C(=O)O (stereo not drawn)	-	-
Cn1c(=O)c2c(ncn2CC(=O)Nc2ccc(S(=O)(=O)Nc3nccs3)cc2)n(C)c1=O	-	-
O=C(O)C1C2C=CC(C2)C1C(=O)Nc1cccnc1 (stereo not drawn)	-	-
Oc1cccc(Nc2nc(-c3ccc(Cl)cc3)cs2)c1	97.1	-
CCc1ccc2cc(-c3ccc(Cl)cc3)cn2c1	59	-
COc1ccc(NC(=O)c2cccnc2)cc1	-	-
Cc1ccc(-c2cc(C(F)(F)F)n3nc(C(=O)Nc4cc(C)on4)cc3n2)cc1	-	-
N#Cc1c(SCC(=O)NC23CC4CC(CC(C4)C2)C3)sc2c(=O)[nH]c(=O)[nH]c12	-	.
Cc1ccc2nc(N3CCC(C(=O)NCCc4ccccc4)CC3)[nH]c2c1	-	-
CCn1cc(NC(=O)NCc2cccs2)c2ccccc21	-	-
Cc1ccccc1C(=O)N1CCC(c2cnn(-c3cccc(F)c3)c2)CC1	-	-
CCOc1ccc(N2COc3ccc(OC)cc3C2)cc1	51	-
Nc1ccc2[nH]c3c(c2c1)CCCC3	68	.
SMILES	mHTT CaM bind	Pf apPOL inh
CCC(CO)NCC(O)Cn1c(C)c(C)c2ccccc21 (stereo not drawn)	-	-
COC1N(c2ccccc2)N=C(c2ccccc2)N1c1ccccc1 (stereo not drawn)	-	.
COc1cccc2ccc(C=C3Oc4cc(O)ccc4C3=O)nc12	-	62
O=C(CSc1ccccc1)Nc1ncc(S(=O)(=O)c2ccc([N+](=O)[O-])cc2)s1	-	-
C[C@H](c1ccccc1)N1C[C@H](COCc2ccccc2)Oc2cc(N3CC[C@H](N(C)C)C3)ccc2S1(=O)=O	-	-
CCCC(=O)N1CCCC(c2ccnc(Nc3ccc(C)cc3)n2)C1 (stereo not drawn)	-	-
COc1ccc(N=C2C(=O)Nc3cc(Br)c(C)cc32)cc1	66.0	-
COc1cc(C(Nc2cc(C)ccn2)c2ccc3ccc(C)nc3c2O)cc(OC)c1OC (stereo not drawn)	89	-
CC1(C)CCCC2=C1CC(C(=O)O)C(C(=O)N1CCc3ccccc31)C2 (stereo not drawn)	-	-
O=C(COc1ccc(Cl)cc1)N1CCC2(CC1)Nc1ccccc1-n1cccc12	93.2	-
CCOc1cc(-c2cc(OC)c(OC)c(OC)c2)cc(=O)c2c(C)oc(C)c12	-	-
O=C(Nc1cccc(F)c1)c1ccc(N2CCC(NCc3cc(Cl)ccc3O)C2)nc1 (stereo not drawn)	70	-
CC(=O)Nc1nc2nccc(-c3ccccc3)n2n1	-	-
CCOc1ccc(NC(=O)Cn2c(C)nc3c(c2=O)CCN(Cc2ccccc2)C3)cc1	-	-
COc1cccc(C2C3=C(NCCN=C3c3ccc(Cl)cc3)C(=O)N2c2ccccc2)c1 (stereo not drawn)	-	-
Cc1ccnc(N2CCC(C(=O)N3CCN(c4cc(Cl)ccc4C)CC3)CC2)n1	88	-
CC(=O)c1ccc([C@@H]2C[C@]34CN(Cc5cccc(Cl)c5)S(=O)(=O)[C@H]3C[C@H]2O4)cc1	-	-
CC1=NN(c2ccccc2)C(=O)/C1=C/c1cccnc1	-	-
Cc1cccnc1NC(=O)c1c(O)c2cccc3c2n(c1=O)CC3	80	-
O=C(CCC1CCCCC1)Nc1nc2c(s1)CCCCC2	-	.
COc1ccc(/C=C2\Sc3ccccc3C2=O)cc1Br	-	-
O=C(C1CCN(CC2CCCCC2)CC1)N1CCN(c2ccccc2F)CC1	-	-
CCN(CCC#N)c1ccccc1	-	-
COc1cc(/C=C(\C#N)c2nc(-c3ccccc3)cs2)ccc1O	97	-
COc1ccc(/C=C2/C(=O)N(c3ccc(Cl)c(Cl)c3)N=C2C)cc1OC	-	-
SMILES	mHTT CaM bind	Pf apPOL inh
Nc1ccc2cc3ccc(N)cc3nc2c1	55	.
CC(C)C(C(=O)O)N1C(=O)C(=Cc2cccc(Br)c2)SC1=S (stereo not drawn)	59	-
Cc1nc2c(C(=O)NCCc3ccccc3)cnn2c(C)c1Cc1ccccc1F	70	-
O=C(c1cc(F)c(F)cc1Cl)N1CCN(c2ccc([N+](=O)[O-])c3cccnc23)CC1	50	-
CCN1CCN(CC(=O)N2N=C(c3ccc(F)cc3)CC2c2cccn2C)CC1 (stereo not drawn)	98	-
O=C(c1ccc(CNS(=O)(=O)c2ccc(F)cc2)cc1)N1CCC2(CC1)OCCO2	-	-
N#Cc1nc(COc2ccc(Br)cc2)oc1N1CCC(C(N)=O)CC1	-	-
Cc1ccc(NS(=O)(=O)c2cc(S(=O)(=O)c3ccccc3)ccc2C)cc1	-	-
COCCN=C1Nc2ccccc2NC12CCCN(C(=O)Cc1ccsc1)C2 (stereo not drawn)	98	-
Fc1ccc(-c2nc3ccccc3[nH]2)cc1	-	-
COc1ccc(CC(=O)Nc2cccc([N+](=O)[O-])c2)cc1	-	-
CCc1nc(C2CCN(C(=O)c3cc(Cl)ccc3F)CC2)n[nH]1	-	-
COc1cc(OC)cc(C(=O)Nc2nnc(C3CC(=O)N(c4ccccc4)C3)o2)c1 (stereo not drawn)	-	-
O=C(C1CCN(c2nc3ccc(-c4ccsc4)nc3s2)CC1)N1CCCC1	-	-
Cn1nc(-c2ccncc2)nc2c(=O)n(C)c(=O)nc1-2	-	-
COc1ccccc1OCc1nc(C(=O)N2CCC(C)CC2)cs1	-	-
Cc1cc(C)c2c(=O)n(C(=O)c3cccs3)sc2n1	.	100.0
CC(C)CNS(=O)(=O)C1CON(C)C1c1ccc(C(C)C)cc1 (stereo not drawn)	-	-
O=C1C(Nc2ccc(Br)cc2)=C(N2CCCCC2)C(=O)c2ccccc21	95	-
CCSc1oc(-c2cccs2)nc1S(=O)(=O)c1ccc(Cl)cc1	-	-
COc1ccc(OC)c(C=C2Oc3cc(O)ccc3C2=O)c1	-	-
N#CSC(CS(=O)(=O)c1cccc([N+](=O)[O-])c1)c1ccccc1 (stereo not drawn)	93.7	-
